# Test results reported in PMC12136788.
# Over roughly 24,000 sequences, “enrichment r” has its median near 0.99; the highest 2% begin near 3.7. These entries were drawn from the full list.
# B1: chr1:171751117:171751118:+_ENSG00000010165_ENST00000361735|hu_hu|motif|central (ssRNA)
# RNA: GGGAGUUCUACAGUCCGACGAUCCUUUUAGGUAAGAGGUUCAUGUUCCUACUGCCGAAGCUGCGUUUUCAAGACUCCCCGGUUCCCUGUGAGAUACCAUUUGAGGAGCUUGCCCACCACACGCAGGCUCCGGGACACUGCAGUCAACAGAGGAUUGAGCAUCA
# B2: chr10:120833061:120833062:-_ENSG00000107581_ENST00000369144|perfect_dup|motif|central (ssRNA)
# RNA: GGGAGUUCUACAGUCCGACGAUCUUGGGACUCUUCUUUAGCAGCUUCUGUUUUUUCCUCUGCUAAUUUCAAAUAUGCCCGGACAACAUCUUCUAAAGAUUUAAUGUUUACCUGUUGGCAUAUGUUCUUAUAUUGAUAUAACCCCAACAGAGGAUUGAGCAUCA
# B3: 18861418_18861648_5666_CDS_ENSG00000157106_ENST00000446231|human|control|control (ssRNA)
# RNA: GGGAGUUCUACAGUCCGACGAUCCAGCCUAGGGUCAUCCUCAUCUAAAGGAAUUUGACCAGCGUUGAGUUUAAGGAAAGUAAAGUAUGCACUGCAAGAGAGUUUGUACAGGCUGAAUAUUCUAUCUACAACUUUCCUCCACACCAACAGAGGAUUGAGCAUCA
# B4: chr11:48615247:48615248:+_ENSMUSG00000020372_ENSMUST00000020640|perfect_dup|FALSE|FALSE (ssRNA)
# RNA: GGGAGUUCUACAGUCCGACGAUCUCCAUCCCAGGAGCCUGAGAGGGCAAACUGGCCAUCUGAGGAGAUAACCACAUCACUAACAAAGUGGGAGUGACCCCGCAGAGCACGCUGUGGAAUUCCAUAGUUGGUCUCAUCCCUGGUCAACAGAGGAUUGAGCAUCA
# B5: chr5:110835399:110835400:-_ENSG00000164211_ENST00000296632|hu_hu|motif|central (ssRNA)
# RNA: GGGAGUUCUACAGUCCGACGAUCUGAGAGCCUGUCUCAAAAUUUAAAAAAAAAAAAGUGAAAAUGCCCUCUCUUAGAUAGCGGUUUACUUUAGGAAUAAAACCAAACAUUGUACUAGUGAACCAAAAACAUUUCAAAUUUUUCCAACAGAGGAUUGAGCAUCA
# B6: chr1:39494564:39494565:+_ENSG00000168653_ENST00000372967|hu_hu|hu_hu_hu_mus_True|68_78 (ssRNA)
# RNA: GGGAGUUCUACAGUCCGACGAUCAUGCAUUCGCCUCAUCGUUUUGUACCGAAGCAAACACUCUACGAAAUCAUCAUACUCUAUCUUGCACUCCUUUUUCGCCCGGGUCCCACCGAUCCCGUGUGCACACUCUAUCCACUCUUUCAACAGAGGAUUGAGCAUCA
# B7: chr14:66974463:66974464:+_ENSMUSG00000022044_ENSMUST00000074523|mus_hu|mus_mus_mus_hu_False|18_58 (ssRNA)
# RNA: GGGAGUUCUACAGUCCGACGAUCUUGUAGGACGACUUAUUCAGGGGAUCGGCCAGGAAGCAGGAGCAGAACAAGGACACUAGUGGGAGCUCCUUCAUCUUCUCUUUGUAGGCAGCAAGAGUCAUGUUUCUGGGAUCUGGUGGCCAACAGAGGAUUGAGCAUCA
# B8: chr5:125866394:125866395:-_ENSMUSG00000008348_ENSMUST00000136312|mus_hu|FALSE|FALSE (ssRNA)
# RNA: GGGAGUUCUACAGUCCGACGAUCACAACUUUAUUGAAAGGAAAGUGCAAUGAAAUUUGUUGAAACCUUAAAAGGGGAAACUUAGACACCCCCCCUCAAGCGCAGGACCAAGUGCAGAGUGGACUCUUUCUGGAUGUUGUAGUCCAACAGAGGAUUGAGCAUCA
# B9: 44041996_44042116_73_3pUTR_ENSMUSG00000034342_ENSMUST00000037644|mouse|control|control (ssRNA)
# RNA: GGGAGUUCUACAGUCCGACGAUCUCGGCCGCGAGCGAGGGAAUGGAGCCGGGCGAGAAGGAGGGGCCUCUCCGGCAACCACCGCCGGCGCUCGCAGCCCAGGGAGUGAGAGGGAGGCGCCCGCCCUGAGGCGCGCCCCUGCGCCAACAGAGGAUUGAGCAUCA
# B10: chr19:16212804:16212805:+_ENSG00000167460_ENST00000300933|hu_mus|hu_hu_hu_mus_False|78_78 (ssRNA)
# RNA: GGGAGUUCUACAGUCCGACGAUCAACAAUUCUGGAGUGAAGGAAAGAUGUAACAUGCAAUUAAUUAAAAGCUCAGUCAGAAGGCACAUGGGCAACAAUGAUCACCCCAGCAUUCUCGCUUGGAAUGCUUAAAGACAAUCUGUUCAACAGAGGAUUGAGCAUCA
# B11: chr14:54894545:54894546:-_ENSG00000100528_ENST00000216416|hu_mus|FALSE|FALSE (ssRNA)
# RNA: GGGAGUUCUACAGUCCGACGAUCCUUCAUUGGUGGCGUUUUGCAUGCACUUAACUGGACCGAUUCUUCUGUGUUGUUCUAAGAGCUCACCAGAACAUAGAUCAUGCCGUAUAGGUAGUAAAAAAACGCUAGAAGGUAAAAAGCCAACAGAGGAUUGAGCAUCA
# B12: chr12:96259795:96259796:+_ENSG00000139343_ENST00000266735|hu_mus|motif|central (ssRNA)
# RNA: GGGAGUUCUACAGUCCGACGAUCGAGGACAUUAUUACACCUUAUUAGAACUUCGCCCAGAUGUCCAGACAGCGCCCCAUCGGUGUACUCUUCUGUAUUUGCAAGCUGCAUGUUCAUGUAGCCAUCCACGGAGACCAGGUAGCCCAACAGAGGAUUGAGCAUCA
# B13: chr11:106117246:106117247:-_ENSMUSG00000020706_ENSMUST00000021048|mus_mus|motif|central (ssRNA)
# RNA: GGGAGUUCUACAGUCCGACGAUCGCAGGCCUUACAAGUUAAAAGUAGAGGCUAGGAAGUAGAGUGCAAUAACUCGUAUCCGGAACGCUAGGAAGCAUCAACCAGAAGUUCUAUAUCUCUUCACAAAACUAGUGACCUCCAGUACAACAGAGGAUUGAGCAUCA
# B14: chr7:20150648:20150649:-_ENSMUSG00000044709_ENSMUST00000117222|mus_mus|FALSE|FALSE (ssRNA)
# RNA: GGGAGUUCUACAGUCCGACGAUCCUUGAAAGAAUAGGAAAUUAUGUCACUACAUCGAAGCAAGGCCUCGGCCUGUACACCUAUGGGAGUCUGCAGUUGGGAAACGUAGAAGUUGGCCACAUCCAGGUCUGUGGCUCCAAACUGCAACAGAGGAUUGAGCAUCA
# Target: T1, UNK ZnF1-3 (human, UniProt Q9C0B0 31-174)
# T1 sequence: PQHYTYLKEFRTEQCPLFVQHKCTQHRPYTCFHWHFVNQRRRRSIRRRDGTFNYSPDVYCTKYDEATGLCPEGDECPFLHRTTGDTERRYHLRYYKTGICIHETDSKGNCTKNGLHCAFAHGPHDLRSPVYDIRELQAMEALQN
# Assay: nsRBNS (natural sequence RNA bind-n-seq); RBNS binding buffer (assumed for nsRBNS): 25 mM Tris pH 7.5, 150 mM KCl, 3 mM MgCl2, 0.01% Triton X-100, 500 ug/ml BSA, 20 U/ml SUPERase-In, 4 C; UNK is unkempt and MSI1 is Musashi-1; names of the RNAs are library labels; protein concentration not given here; high values mean tight binding
row,Binder,binding signal [enrichment R]
1,B1,0.55
2,B2,0.789
3,B3,1.36
4,B4,1.14
5,B5,1.93
6,B6,0.667
7,B7,2.28
8,B8,1.57
9,B9,0.497
10,B10,1.31
11,B11,1.42
12,B12,0.83
13,B13,1.8
14,B14,0.807
